# High-throughput results (PubChem BioAssay)
# Only some compounds are listed: those with a hit (about 4% of all), similar ones and a draw of the others.
# Gli-Sufu antag: Gli-Sufu pathway antagonism | inhibition, % at 5 µM | Sufu-KO-LIGHT fibroblasts, Gli luciferase reporter luminescence | AID 588413 | 0.74% of 340,000 active;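 active = inhibition above about 55%, limit read from the data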;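 also: 0% = DMSO-treated cells and 100% = wells with medium but no cells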
# Beta cell apopt: blocks beta cell apoptosis | AID 435005 | protection from apoptosis, % (concentration not given with the values) | 0.8% of 300,000 active | INS-1E cytokine-induced death, ATP luminescence, 48 h; percent of positive-control rescue, neutral wells zero;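 active = Every replicate reaches about 75%, or at least half do and their mean reaches it too, limit read from the data; inconclusive = At least half of replicates reach the limit but their mean does not; inactive = Under half of replicates reach the limit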;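 also: 0% = cytokine-treated negative control wells and 100% = positive control rescue; higher means more ATP so stronger rescue from cytokine killing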
# Shn3 3UTR inh: inhibitors of Schnurri-3 3'UTR reporter in osteoblasts; Clone20 osteoblast Shn3 3'UTR firefly luciferase, 24 h; inhibition, % at 12.5 µM; 0.52% of 360,000 active; AID 588674;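 active = mean inhibition of at least 75% with every replicate also reaching 75%; inconclusive = mean inhibition at least 75% but some replicate below; inactive = mean inhibition below 75%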;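 also: 0% = median of neutral control wells and 100% = pilot-screen positive control compound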
# CSC inhib: blocks cancer stem cells | cancer stem cell-like cells viability, luminescence | AID 2717 | 1.1% of 300,000 active | inhibition, % at 7.5 µM; in the data active = inhibition above about 75%; inconclusive = no clear call, values can overlap the other calls; tested in HMLE shEcad cells
# Mdm2 MdmX PPI: human Mdm2/MdmX binding inhibition. SaOS-2 split-luciferase Mdm2/MdmX complementation, luminescence. inhibition, % at 8 µM. O15151+Q00987. AID 485346. 3% of 330,000 active;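 active = inhibition of at least 50% at 8 µM in the primary screen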
# Target sequence (O15151 whole entry, looked up): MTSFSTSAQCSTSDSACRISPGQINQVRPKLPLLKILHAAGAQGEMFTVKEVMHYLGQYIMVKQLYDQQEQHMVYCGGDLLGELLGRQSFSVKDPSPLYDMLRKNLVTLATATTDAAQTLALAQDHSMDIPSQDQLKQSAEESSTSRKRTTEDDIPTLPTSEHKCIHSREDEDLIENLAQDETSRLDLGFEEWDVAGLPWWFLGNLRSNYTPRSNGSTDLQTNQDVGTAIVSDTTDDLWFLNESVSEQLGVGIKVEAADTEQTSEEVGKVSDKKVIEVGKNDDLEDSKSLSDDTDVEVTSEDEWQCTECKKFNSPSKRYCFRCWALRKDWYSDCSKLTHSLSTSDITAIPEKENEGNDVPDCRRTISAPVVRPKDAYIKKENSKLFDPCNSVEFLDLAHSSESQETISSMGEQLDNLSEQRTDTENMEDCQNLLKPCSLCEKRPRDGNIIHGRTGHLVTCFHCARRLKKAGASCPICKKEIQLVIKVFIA
# Target sequence (Q00987 whole entry, looked up): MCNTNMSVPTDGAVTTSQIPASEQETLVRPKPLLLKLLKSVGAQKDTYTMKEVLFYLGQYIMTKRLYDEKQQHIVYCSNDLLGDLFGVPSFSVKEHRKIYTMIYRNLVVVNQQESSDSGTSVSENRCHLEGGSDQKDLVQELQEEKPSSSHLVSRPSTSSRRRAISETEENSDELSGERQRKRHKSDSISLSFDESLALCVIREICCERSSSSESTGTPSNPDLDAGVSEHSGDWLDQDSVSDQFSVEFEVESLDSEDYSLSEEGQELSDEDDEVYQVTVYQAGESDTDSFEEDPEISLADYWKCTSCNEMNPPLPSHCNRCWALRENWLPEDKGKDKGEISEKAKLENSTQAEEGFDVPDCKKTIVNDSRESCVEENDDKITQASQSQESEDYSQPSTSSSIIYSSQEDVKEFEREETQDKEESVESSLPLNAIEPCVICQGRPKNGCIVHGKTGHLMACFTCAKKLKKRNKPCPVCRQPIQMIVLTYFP
# PAX8 reporter: PAX8 transcriptional activity inhibition. RMG-I TPO-luciferase reporter, SteadyGlo, 24 h. inhibition, % at 12.6 µM. 1.2% of 360,000 active. AID 652154;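 active = mean replicate inhibition at least 60% with every replicate also reaching 60%; inconclusive = only one of the two criteria is met; inactive = mean below 60% and not all replicates reaching 60%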;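 also: luciferase light reporting Pax8 driven TPO promoter activity; plate controls were median of neutral control wells for no effect and mitoxantrone controls for full effect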
# Mdm2-MdmX conf: human Mdm2/MdmX binding inhibition, confirmed; shares compounds with Mdm2 MdmX PPI; luminescent assay; inhibition, % at 8 µM; 55% of 10,000 active; AID 489028; in the data active = inhibition above about 40%
# Full FLuc ctr: full-length luciferase inhibition in Mdm2/MdmX counter-screen; AID 504607; SaOS-2 full-length luciferase counterscreen, luminescence; inhibition, % at 8 µM; shares compounds with Mdm2 MdmX PPI; 77% of 6,200 active;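 active = mean inhibition at 8 µM reaching about 37%, which flags the compound as non-specific, limit read from the data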;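 also: p53-null SaOS-2 cells with luciferase driven by a doxycycline-inducible promoter; compound on cells about two nights before reading with doxycycline added after day one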
# * = called active by the depositor; ? = inconclusive; nt = not tested or not shown.
SMILES,Gli-Sufu antag,Beta cell apopt,Shn3 3UTR inh,CSC inhib,Mdm2 MdmX PPI,PAX8 reporter,Mdm2-MdmX conf,Full FLuc ctr
CC(C)Nc1ncnc2ccc(Br)cc12,44,29,78,2,67*,-23,68*,25
O/N=C/c1ccc(-c2cc(Cl)ccc2Cl)o1,-10,0,7,19,57*,-24,42*,53*
COc1cc(NC(=O)c2cc3c(C)nc4ccccc4c3o2)cc(OC)c1OC,24,8,17,1,59*,-10,29,nt
COc1ccc(/C=C/c2c([N+](=O)[O-])c(=O)n(C)c(=O)n2C)c(OC)c1,11,-23,-30,-3,15,30,nt,nt
O=C(Nc1cccc(-c2nc3ccccc3[nH]2)c1)c1cccc(NC(=O)c2ccco2)c1,-13,56,42,99*,100*,nt,29,56*
Cc1cccc2cc(C#N)c(SCC(=O)NNC(=O)Cc3ccccc3)nc12,-3,0,11,-7,78*,21,-2,nt
Cc1ccccc1NC(=O)c1[nH]cnc1C(=O)NN,1,-3,-6,-8,-23,-4,nt,nt
CO[C@@H]1CN(C)C(=O)c2cc(NC(C)=O)ccc2OC[C@@H](C)N(Cc2cccnc2)C[C@@H]1C,nt,nt,nt,nt,nt,-2,nt,nt
C[C@@H]1CN([C@H](C)CO)C(=O)Cc2cc(NC(=O)Cn3cnnn3)ccc2O[C@@H]1CN(C)Cc1ccccc1,nt,nt,nt,nt,nt,8,nt,nt
Cc1[nH]c2ccccc2c1C(c1ccccn1)N1CCC(C)CC1 (stereo not given),nt,-8,-5,-7,51*,nt,0,nt
CN1CCN(CCOC2Cc3ccccc3Sc3ccc(Cl)cc32)CC1 (stereo not given),10,-2,17,-6,60*,-1,27,nt
CCCc1cc(C(=O)N/N=C/c2ccc(CC)s2)c2ccccc2n1,2,12,nt,nt,63*,32,65*,40*
Cc1ccc(S(=O)(=O)c2c(C)nn(C(C)(C)C)c2OC(=O)c2ccco2)cc1,7,-2,-1,-1,9,nt,nt,nt
C[C@@H]1CN([C@@H](C)CO)C(=O)c2cc(NC(=O)CCC(F)(F)F)ccc2O[C@@H](C)CCCCO[C@H]1CN(C)Cc1ccc2c(c1)OCO2,nt,nt,nt,nt,nt,-1,nt,nt
COCCN1Cc2cccc(C(=O)Nc3cccc(-c4nc5ccccc5[nH]4)c3)c2C1=O,8,39,9,55,55*,12,51*,90*
CN(C)CCCN(C(=O)c1ccc2ccccc2c1)c1nc2cc3c(cc2s1)OCO3,35,-20,-17,5,77*,10,46*,61*
Cc1nc(Nc2nc(CSc3nc4ccccc4[nH]3)cc(=O)[nH]2)nc2ccccc12,22,5,78,195*,55*,102*,65*,61*
C[C@@H]1CN([C@@H](C)CO)C(=O)c2cc(NC(=O)CCCN(C)C)ccc2O[C@@H]1CN(C)Cc1ccc2c(c1)OCO2,nt,nt,nt,nt,nt,-13,nt,nt
C[C@H](CO)N1C[C@H](C)[C@@H](CN(C)C(=O)Nc2ccccc2)Oc2ncc(-c3ccccc3)cc2C1=O,nt,nt,nt,nt,nt,17,nt,nt
Cc1ccccc1NC(=O)c1cccc(NC(=O)c2ccco2)c1,35,nt,1,6,10,-20,nt,nt
CCOc1cc(CNC2CCCC2)cc(Cl)c1OCc1ccc(F)cc1,10,18,36,44,58*,nt,44*,80*
CCn1c(=NC(=O)CS(=O)(=O)c2ccc(F)cc2)sc2cccc(OC)c21,48,nt,78,-7,-8,-8,nt,nt
COc1cccc(N2CCN(C(=O)c3ccc(CS(=O)c4ccccc4Cl)o3)CC2)c1 (stereo not given),44,21,15,52,70*,93*,51*,102*
CCC(=O)c1ccc2c(c1)N(CCCN(C)C)c1ccccc1S2,11,-4,33,4,55*,9,15,nt
CCc1ccc2nc(N(CCN(C)C)C(=O)/C=C/c3cccs3)sc2c1,20,8,-3,66,51*,nt,21,nt
SMILES,Gli-Sufu antag,Beta cell apopt,Shn3 3UTR inh,CSC inhib,Mdm2 MdmX PPI,PAX8 reporter,Mdm2-MdmX conf,Full FLuc ctr
O=c1cc(-c2cccc(F)c2)[nH]c2ccccc12,22,17,-10,47,52*,57,75*,78*
Cc1ccccc1NC(=S)N/N=C1\CC(C)(C)Oc2ccc(O)cc21,11,12,40,-11,51*,29,6,nt
C[C@@H]1CCCCO[C@@H](CN(C)C(=O)c2ccncc2)[C@@H](C)CN([C@@H](C)CO)C(=O)c2cc(NS(=O)(=O)c3ccccc3)ccc2O1,nt,nt,nt,nt,nt,-15,nt,nt
c1coc(CNc2nc(N3CCCCC3)nc3ccccc23)c1,-7,22,0,3,52*,nt,4,nt
CN1C(=O)c2cc(NC(=O)c3cccs3)ccc2OC[C@@H]2O[C@H](CC(=O)N3CCCCC3)CC[C@@H]21,nt,nt,nt,nt,nt,8,nt,nt
COCCOC(=O)c1[nH]c2c(c1C)C(=O)CC(c1ccccc1)C2 (stereo not given),48,19,40,59,62*,nt,60*,73*
COc1cc(OC)c(OC)cc1/C=C/C(=O)c1ccc(NS(=O)(=O)c2ccc(C)cc2)cc1,12,nt,15,43,59*,28,28,nt
COc1cc2c(cc1OC)C(c1cccs1)N(C(=O)c1cccnc1)CC2 (stereo not given),4,8,23,2,56*,19,58*,73*
CCOc1ccc(N(CC(=O)Nc2ccccc2C)S(=O)(=O)c2c(C)noc2C)cc1,-2,nt,29,65,56*,29,57*,57*
Cc1cc(C(=O)Nc2cnc3ccccc3c2)ccc1[N+](=O)[O-],-63,-5,-45,-1,-65,-117,nt,nt
C[C@@H]1CN([C@H](C)CO)C(=O)c2cc(C3=CCCCC3)cnc2O[C@@H]1CN(C)C(=O)Nc1cccc(F)c1,nt,nt,nt,nt,nt,-9,nt,nt
O=C(C[C@@H]1CC[C@@H](NC(=O)c2ccccc2)[C@H](CO)O1)NCc1ccc(Oc2ccccc2)cc1,nt,nt,nt,nt,nt,29,nt,nt
COc1cccc(-c2sc3cc(OC)c(OC)cc3c2-c2ccc(OCCN3CCCCC3)cc2)c1,9,nt,4,nt,78*,nt,23,nt
CN(C)C(=O)C[C@@H]1C[C@@H]2c3cc(NC(=O)NC4CCCC4)ccc3O[C@@H]2[C@H](CO)O1,nt,nt,nt,nt,nt,-30,nt,nt
CC1(C)Cc2c(c(-c3ccco3)nc3sc4c(NCCN5CCOCC5)ncnc4c23)CO1,24,5,12,27,51*,2,8,nt
O=C(c1ccco1)N1CCN(C(=O)N2c3ccccc3Sc3ccccc32)CC1,53,44,28,70,52*,nt,63*,92*
Cc1noc(C)c1S(=O)(=O)Nc1ccc2c(c1)C(=O)N([C@H](C)CO)C[C@H](C)[C@@H](CN(C)Cc1ccc(Cl)c(Cl)c1)OCCCC[C@H](C)O2,nt,nt,nt,nt,nt,21,nt,nt
